Measurements: PubChem BioAssay
Unmarked numbers belong to inactive results. For part of these data: Results with a measured potency or affinity are listed apart. The source made the active and inactive calls. Unless noted, the rule behind the calls is not given here.

Columns and labels:
[1] = antimalarial activity against Dd2 strain (AID 2302;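 active = growth inhibition above 50% at the single 2 µM test dose, taken to imply half-maximal potency below 2 µM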;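 note: 0% = DMSO untreated growth and 100% = chloroquine plus artemisinin killed control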); details: P. falciparum Dd2 in RBCs, LDH growth readout, 72 h; at 2 µM; hits give high values
[2] = human hepatoma cell viability loss – ATP luminescence, cytotoxicity control for P. falciparum antimalarial project, primary screen (AID 2303;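 active = inhibition above 50%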;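 note: 0% = DMSO wells and 100% = digitonin-killed cells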); details: HepG2 viability, 24-48 h, at 10 µM, hits give high values
[3] = biological target: L-lactate dehydrogenase (Plasmodium falciparum (isolate CDC / Honduras)) (UniProt Q27743); experiment: PfLDH activity inhibition – cell lysate, 3D7 strain, counter-screen for P. falciparum growth inhibition project (AID 2304);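 note: 0% = vehicle and 100% = reference inhibitor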; details: P. falciparum 3D7 crude extract, LDH APAD/NBT absorbance; at 2 µM; hits give high values
[4] = inhibition of 3D7 malaria parasite growth – strain 3D7 (AID 2306);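 note: 0% = DMSO wells and 100% = chloroquine plus artemisinin control wells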; details: P. falciparum 3D7 erythrocytic growth, LDH absorbance, 72 h; at 2 µM; hits give high values
[5] = biological target: Calcium-dependent protein kinase 1 (Plasmodium falciparum (isolate 3D7)) (UniProt P62344); experiment: PfCDPK1 kinase inhibitors, biochemical, TCAMS library (AID 1159585; cut-off not given, nearly all actives have IC50 up to about 0.98 µM;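 note: inhibitors leave more ATP so luminescence rises with inhibition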); details: recombinant PfCDPK1, Kinase-Glo ATP depletion luminescence
[6] = biological target: Plasmodium falciparum protein kinase 6 (PK6, PF3D7_1337100) (UniProt Q8IDW1); experiment: PfPK6 kinase inhibitors, biochemical, TCAMS library (AID 1159586); details: recombinant PfPK6, Kinase-Glo ATP depletion luminescence
[7] = biological target: Protein kinase 7 (PK7), Plasmodium falciparum 3D7 (PF3D7_0213400) (UniProt Q7YTF7); experiment: inhibition of Plasmodium PK7 catalytic activity – biochemical, TCAMS antimalarial set, Kinase-Glo luminescence (AID 1159587); details: recombinant PfPK7, Kinase-Glo ATP depletion luminescence
[8] = biological target: Calcium-dependent protein kinase 4 (Plasmodium falciparum (isolate 3D7)) (UniProt Q8IBS5); experiment: PfCDPK4 kinase inhibitors, biochemical, TCAMS library (AID 1159588; cut-off not given, nearly all actives have IC50 up to about 0.91 µM); details: recombinant PfCDPK4, Kinase-Glo ATP depletion luminescence
Calcium-dependent protein kinase 4 (Plasmodium falciparum (isolate 3D7)), sequence (Q8IBS5 whole entry, looked up): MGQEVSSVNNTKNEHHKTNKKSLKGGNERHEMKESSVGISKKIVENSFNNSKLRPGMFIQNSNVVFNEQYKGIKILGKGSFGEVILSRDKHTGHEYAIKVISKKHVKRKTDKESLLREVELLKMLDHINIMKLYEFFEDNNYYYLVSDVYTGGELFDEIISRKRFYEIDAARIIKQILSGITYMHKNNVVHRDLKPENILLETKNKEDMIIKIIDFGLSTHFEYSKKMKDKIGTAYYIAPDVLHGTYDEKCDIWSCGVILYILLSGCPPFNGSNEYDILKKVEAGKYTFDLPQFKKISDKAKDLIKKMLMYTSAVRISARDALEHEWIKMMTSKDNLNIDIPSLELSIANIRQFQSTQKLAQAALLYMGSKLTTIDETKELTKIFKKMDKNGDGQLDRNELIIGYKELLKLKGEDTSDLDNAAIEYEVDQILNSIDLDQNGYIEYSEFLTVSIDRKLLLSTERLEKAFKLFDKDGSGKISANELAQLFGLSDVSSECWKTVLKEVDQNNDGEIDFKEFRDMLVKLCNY

Plasmodium falciparum protein kinase 6 (PK6, PF3D7_1337100), sequence (Q8IDW1 1-305): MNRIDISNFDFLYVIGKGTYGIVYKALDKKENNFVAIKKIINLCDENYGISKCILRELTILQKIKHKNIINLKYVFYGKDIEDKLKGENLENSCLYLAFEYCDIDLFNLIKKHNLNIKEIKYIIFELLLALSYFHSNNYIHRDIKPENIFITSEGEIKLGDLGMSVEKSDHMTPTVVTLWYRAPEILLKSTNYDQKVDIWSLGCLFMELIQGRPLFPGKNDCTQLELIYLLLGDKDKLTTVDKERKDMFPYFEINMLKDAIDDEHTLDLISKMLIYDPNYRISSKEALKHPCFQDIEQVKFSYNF
L-lactate dehydrogenase (Plasmodium falciparum (isolate CDC / Honduras)), sequence (Q27743 whole entry, looked up): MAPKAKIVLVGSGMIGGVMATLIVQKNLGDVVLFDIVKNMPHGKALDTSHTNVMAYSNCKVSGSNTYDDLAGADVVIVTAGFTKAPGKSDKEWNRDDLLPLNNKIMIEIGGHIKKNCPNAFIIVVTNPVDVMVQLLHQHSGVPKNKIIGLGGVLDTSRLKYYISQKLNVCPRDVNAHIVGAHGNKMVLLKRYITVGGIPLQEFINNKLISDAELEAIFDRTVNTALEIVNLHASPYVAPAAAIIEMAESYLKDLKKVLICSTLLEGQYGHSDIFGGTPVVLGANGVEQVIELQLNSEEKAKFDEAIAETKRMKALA
Calcium-dependent protein kinase 1 (Plasmodium falciparum (isolate 3D7)), sequence (P62344 whole entry, looked up): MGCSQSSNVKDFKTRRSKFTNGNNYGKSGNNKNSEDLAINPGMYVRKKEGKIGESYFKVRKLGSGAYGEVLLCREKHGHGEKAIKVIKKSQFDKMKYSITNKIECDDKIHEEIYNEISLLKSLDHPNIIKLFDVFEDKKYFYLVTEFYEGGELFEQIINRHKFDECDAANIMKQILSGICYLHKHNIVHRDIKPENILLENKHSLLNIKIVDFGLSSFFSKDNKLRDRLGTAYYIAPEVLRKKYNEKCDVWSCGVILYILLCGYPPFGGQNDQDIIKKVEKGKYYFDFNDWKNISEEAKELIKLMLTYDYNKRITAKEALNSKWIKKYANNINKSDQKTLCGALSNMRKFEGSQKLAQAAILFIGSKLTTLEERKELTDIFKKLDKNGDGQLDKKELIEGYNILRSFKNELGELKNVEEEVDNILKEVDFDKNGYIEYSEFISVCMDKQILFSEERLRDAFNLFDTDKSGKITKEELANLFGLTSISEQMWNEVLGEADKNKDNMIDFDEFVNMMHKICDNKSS
Protein kinase 7 (PK7), Plasmodium falciparum 3D7 (PF3D7_0213400), sequence (Q7YTF7 1-343): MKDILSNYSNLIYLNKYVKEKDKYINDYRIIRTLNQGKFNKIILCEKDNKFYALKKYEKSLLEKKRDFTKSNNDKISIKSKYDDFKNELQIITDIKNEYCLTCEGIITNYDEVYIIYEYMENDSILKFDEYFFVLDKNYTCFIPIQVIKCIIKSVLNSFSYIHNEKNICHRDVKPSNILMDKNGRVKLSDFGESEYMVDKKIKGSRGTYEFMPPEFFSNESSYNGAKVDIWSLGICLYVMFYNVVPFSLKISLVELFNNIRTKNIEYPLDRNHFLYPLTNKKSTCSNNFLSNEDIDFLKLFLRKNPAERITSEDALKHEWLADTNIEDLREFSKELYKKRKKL

| SMILES | growth inhibition [1] | inhibition [2] [%] | inhibition [3] [%] | growth inhibition [4] | outcome [5] | outcome [6] | outcome [7] | outcome [8] |
| --- | --- | --- | --- | --- | --- | --- | --- | --- |
| CNC(=O)NC1=NC(C)(C)N(OCc2ccc(Cl)c(Cl)c2)C(NC(=O)NC)=N1 | -3% | 1 | -2 | 99% (active) | inactive | inactive | inactive | inactive |
| Cc1cc(N2CCCC2)nc(Nc2ccc(NC(=O)COc3ccccc3)cc2)n1 | 86% (active) | 43 | 4 | 101% (active) | inactive | inactive | inactive | inactive |
| O=C(Nc1cccc(-c2ccc(-c3nc4ccccc4[nH]3)cc2)c1)c1cnn2cccnc12 | 1% | 9 | -3 | 87% (active) | inactive | inactive | inactive | inactive |
